From PubChem BioAssay AID720549 (National Center for Advancing Translational Sciences (NCATS), 2013) come the findings set out here.

Records with an inconclusive call do not appear. Calls of active or inactive are those of the source. Calls come from the whole dose curve; as a rule, active = well fitted inhibition curve with a large enough effect; inconclusive = small, poorly fitted or top-dose-only effect; inactive = flat fitted curve, though single readings scatter.

The target in this assay is RecQ-like DNA helicase BLM (Homo sapiens) (UniProt P54132). Kind of assay: qHTS for Inhibitors of Bloom's syndrome helicase (BLM): Helicase ATPase Orthogonal Confirmatory Assay for SAR. The source says: Human RecQ DNA helicases participate in maintenance of genome stability and DNA repair. While other types of helicases have been explored as targets for drug development, members of the RecQ family have remained less well characterized. Mutations of the Bloom helicase gene have been associated with the rare human genetic disease called Bloom syndrome. […] Moreover, identified inhibitors can be used in cells and animal models to examine the consequences of inhibition on the survival of cancer cells where it has been shown that BLM plays an important role.
Sequence of RecQ-like DNA helicase BLM (Homo sapiens) (P54132 whole entry, looked up): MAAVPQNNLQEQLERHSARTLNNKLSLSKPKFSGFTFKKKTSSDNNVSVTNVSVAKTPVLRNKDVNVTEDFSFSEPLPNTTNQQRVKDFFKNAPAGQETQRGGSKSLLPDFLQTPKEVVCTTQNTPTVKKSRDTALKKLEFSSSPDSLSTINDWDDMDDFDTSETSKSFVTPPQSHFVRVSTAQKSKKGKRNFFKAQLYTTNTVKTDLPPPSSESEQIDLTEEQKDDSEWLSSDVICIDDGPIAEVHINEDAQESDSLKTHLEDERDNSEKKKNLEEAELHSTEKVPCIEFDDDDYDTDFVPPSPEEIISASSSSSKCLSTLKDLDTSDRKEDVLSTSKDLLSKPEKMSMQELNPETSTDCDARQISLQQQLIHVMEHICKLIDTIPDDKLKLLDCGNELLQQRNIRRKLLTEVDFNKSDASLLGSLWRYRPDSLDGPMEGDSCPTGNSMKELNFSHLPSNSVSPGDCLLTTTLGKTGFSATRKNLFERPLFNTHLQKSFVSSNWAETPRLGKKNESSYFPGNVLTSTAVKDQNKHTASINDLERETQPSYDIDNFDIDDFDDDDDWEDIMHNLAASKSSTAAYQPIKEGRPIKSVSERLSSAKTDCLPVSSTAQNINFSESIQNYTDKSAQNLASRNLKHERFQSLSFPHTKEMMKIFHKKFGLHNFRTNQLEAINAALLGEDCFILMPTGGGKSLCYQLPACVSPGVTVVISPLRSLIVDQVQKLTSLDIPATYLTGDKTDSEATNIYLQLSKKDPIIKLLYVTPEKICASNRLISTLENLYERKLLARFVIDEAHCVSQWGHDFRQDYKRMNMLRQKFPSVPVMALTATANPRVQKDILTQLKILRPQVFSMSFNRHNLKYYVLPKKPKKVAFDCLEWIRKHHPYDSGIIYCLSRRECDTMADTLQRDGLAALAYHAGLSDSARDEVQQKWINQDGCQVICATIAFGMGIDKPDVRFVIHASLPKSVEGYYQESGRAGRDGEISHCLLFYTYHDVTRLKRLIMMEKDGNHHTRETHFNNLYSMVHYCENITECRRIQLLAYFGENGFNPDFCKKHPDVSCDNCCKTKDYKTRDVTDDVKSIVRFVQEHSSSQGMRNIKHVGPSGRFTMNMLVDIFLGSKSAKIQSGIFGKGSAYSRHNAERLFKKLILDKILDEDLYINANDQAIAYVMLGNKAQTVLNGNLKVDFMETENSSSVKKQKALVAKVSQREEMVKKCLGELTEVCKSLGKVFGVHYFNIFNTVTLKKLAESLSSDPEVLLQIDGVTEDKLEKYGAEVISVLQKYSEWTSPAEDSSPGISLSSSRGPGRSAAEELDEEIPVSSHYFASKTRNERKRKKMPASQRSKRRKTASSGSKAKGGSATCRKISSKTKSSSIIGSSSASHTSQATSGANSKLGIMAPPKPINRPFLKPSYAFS
A fluorescence-based, biochemical assay in 1536 well format was developed to evaluate inhibition of BLM DNA unwinding activity. This assay was used to screen the MLPCN library. […] This luminescence assay employs a purified BLM enzyme and a single stranded BLM oligo substrate ([…]). For this assay increase in luminescence signal is greater than or equal to 700 RLU. […]
Three microliter of reaction buffer (25mM Tris-HCl pH 8.0, 50mM NaCl, 2mM MgCl2, 1mM DTT, and 0.01% Tween- 20, and 2nM BLM enzyme) was dispensed into a 1536-well assay plates (Greiner, solid white medium-binding) via Aurora Discovery BioRAPTR Flying Reagent Dispenser (FRD). […] After 30 min at room temperature, the luminescence signal was detected using the ViewLux CCD imager. […]
In general terms: qHTS replaces the single test concentration by a dilution series.

With `N#Cc1ccc(NC(=O)Nc2nnc(-c3ccncc3)s2)cc1C(F)(F)F`, the compound was called inactive.
